# High-throughput results: PubChem BioAssay, National Center for Advancing Translational Sciences (NCATS)
# Shiga toxin inh: inhibitors of Shiga toxin in Vero cells; actives 9.2% (n = 290,000); inhibition, % at 38.7 µM; Vero cells, Shiga toxin protein synthesis inhibition reporter; in the data active means inhibition mostly above about 28%, no sharp cut-off; inactive means mostly below about 43%
# Pf growth 48h: P. falciparum growth inhibition at 48 hours (one generation); P. falciparum luciferase growth in erythrocytes, 48 h; Potency, µM (doses to about 28.7 µM), actives largely listed as inhibitors; actives 5.9% (n = 310,000)
#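 A one-generation exposure of luciferase-tagged malaria parasites in RPMI 1640/Albumax erythrocyte culture, 37 C and 5% CO2. Inhibition is inferred from decreased luminescence after adding detection reagent.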
# Pf growth 96h: P. falciparum growth inhibition at 96 hour, primary screen for plastid delayed-death inhibitors | P. falciparum luciferase reporter growth, 96 h | Potency, µM (highest dose often 28.7 µM), hits mostly inhibitors | actives 6.9% (n = 320,000)
#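 P. falciparum expressing integrated firefly luciferase, in erythrocytes at 2% hematocrit, 0.05% parasitemia, incubated with compounds 96 h at 37 C, 5% CO2. Growth inhibition read as loss of luminescence; two-generation exposure targets delayed-death apicoplast inhibitors.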
# CHX counter: affects cycloheximide protein synthesis inhibition readout, counter-screen; cell reporter, cycloheximide protein synthesis inhibition counterscreen; max response, %; actives 12% (n = 300,000); AID 2314; in the data active means max response mostly above about 13%, no sharp cut-off; inactive means mostly below about 14%; further: read at 38.3 µM for the half of the compounds with a filed dose
# Sm TGR block: S. mansoni TGR enzyme inhibition | Q962Y6 | purified TGR, DTNB reduction, TNB absorbance 405 nm | Potency, µM (top dose mostly 114 µM), usual class: inhibitors | actives 3% (n = 360,000) | AID 485364; further: nearly all actives have a fitted effect of over 60% in size
#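 First, TGR (20 nM dispensed) and NADPH were mixed with compound. Second, a 15 min room-temperature incubation followed. Third, further NADPH and then DTNB were added to start the reaction. Finally, TNB absorbance was monitored kinetically.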
# NS1 function inh: inhibitors of influenza NS1 protein function | actives 0.4% (n = 270,000) | AID 2326 | Potency, µM (top dose mostly 46.1 µM); calls by dose curve; further: actives are rising curves; nearly all actives have a fitted effect of over 50% in size
#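 A cell-based growth assay was used: compounds that relieve NS1-induced slow growth of budding yeast raise OD600. Assay medium was yeast nitrogen base with ammonium sulphate and -URA supplement, pH 6.0, with 2% galactose.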
# Numbers stand for hits; - = inactive; ? = inconclusive; . = no result shown; + = active, no number; [ ] = dose if it differs, or a comment. Rows were chosen to be rich in hits. Some 21% of all compounds tested hit in one or more screens of this group. Unless noted, the call rests on the fitted dose curve; in most records, active means well fitted curve in the direction sought with a large enough effect; inconclusive means small, poorly fitted or top-dose-only effect, or another doubt; inactive means no such curve, though single readings can be large; an effect the other way counts as inactive or inconclusive.
SMILES,Shiga toxin inh,Pf growth 48h,Pf growth 96h,CHX counter,Sm TGR block,NS1 function inh
COc1ccc(C(C)=O)cc1COC(=O)c1ccc(C)c(S(=O)(=O)N2CCOCC2)c1,.,9.28µM,9.28µM,.,3.55µM,.
CCCC(=O)N=C1SC2CS(=O)(=O)CC2N1c1ccc(-c2nc3ccc(C)cc3s2)cc1 (configuration not stated),106,-,-,44,-,-
O=C(Nc1nc2cc3c(cc2s1)OCCO3)c1cccs1,-,-,-,26.8,-,-
CC(C)n1nnnc1SCC(=O)Nc1ccc2c(c1)OCO2,70,-,?,26,-,-
OC(COc1ccccc1F)CN1CCC(Cc2ccccc2)CC1 (configuration not stated),-,-,?,-,-,-
CCOC(=O)c1c(C)[nH]c(CCC(=O)NCc2cc(OC)c(OC)c(OC)c2)c1C,.,.,.,.,-,.
CCC(=O)N1CCc2cc(Br)cc(S(=O)(=O)CCC(=O)N(C)c3cccc(C)c3)c21,.,11.7µM,5.22µM,.,?,.
CCOc1ccc(-n2c(Cc3cc(=O)[nH]c(=O)[nH]3)nnc2SC(C)C(=O)OC)cc1 (configuration not stated),-,.,9.28µM,-,-,-
CCc1ccc(C(=O)c2cn(CC(=O)Nc3ccc(OC)c(OC)c3)c3ccc(C)cc3c2=O)cc1,.,.,.,.,-,.
CC(=O)Nc1ccc2nc(-c3cccn3C)[nH]c2c1,.,-,-,16.7,-,-
N=c1c2c(n(Cc3ccc(F)cc3)c3c1CCC3)CCCC2,-,?,-,-,-,.
CCCCOc1ccc(-c2csc(N)n2)cc1[N+](=O)[O-],127.2,-,?,86.5,-,-
O=C(O)c1cc([N+](=O)[O-])ccc1C(=O)Nc1ccccc1,-,-,-,-,-,-
COCCCNC(=O)CCCn1c(SCC(=O)c2ccc(Br)cc2)nc2c(sc3ccccc32)c1=O,.,.,.,.,-,.
Cc1ccc(N2CCN(C(=O)c3cc(COc4c(C)cccc4C)on3)CC2)c(C)c1,-,-,-,-,-,?
CCOC(=O)Cc1csc(NS(=O)(=O)c2ccc(C(F)(F)F)cc2)n1,-,-,-,-,-,-
CCOC(=O)N1CCN(S(=O)(=O)c2ccc(C(=O)N(CCCN(C)C)c3nc4c(F)cc(F)cc4s3)cc2)CC1,.,-,-,.,-,.
O=C(CSc1ccc(Br)cc1)N1CCOCC1,45.9,-[0.00184 µM],-,27.2,-,-
COCCNC(=O)Cn1c(=O)c2cccn2c2ccc(F)cc21,.,.,.,.,-,.
Cc1ccn2c(Nc3ccc4c(c3)OCO4)c(-c3ccc(N(C)C)cc3)nc2c1,.,.,.,.,-,.
COc1ccc(-c2cn3ccccc3n2)cc1[N+](=O)[O-],96.4,-,-,66.6,-,-
COC(=O)c1ccccc1NC(=O)CCn1c(=O)oc2ccccc21,-,-,-,-,-,-
Cc1ccc(C)c(N2CC(O)(c3cccs3)[N+]3=C2CCCC3)c1 (configuration not stated),-,10µM,?,-,-,.
Cc1c(Br)c(O)c(Br)c2sc(=O)oc12,-,?,?,-,2.8µM,-
Cc1nn(-c2ccccc2)c(C)c1/C=N/NC(=O)c1cccs1,-,?,?,14.5,-,-
SMILES,Shiga toxin inh,Pf growth 48h,Pf growth 96h,CHX counter,Sm TGR block,NS1 function inh
COc1cc(SC)ccc1C(=O)Nc1nccs1,+,-,-,28.3,-,-
CC(C)(Cl)C1Cc2cc3ccc(=O)oc3cc2O1 (configuration not stated),47.0,-,-,30.5,-,-
CC(=O)c1ccc(-c2c(C3C4C=CCC(C)C4C(=O)N3Cc3ccccc3)ccc3ccccc23)cc1 (configuration not stated),-,.,.,-,.,.
Cc1ccnc(NC(=O)Nc2ccc3c(c2)OCO3)c1,74.3,-,-,26.7,-,.
CCOC(=O)CNC(=O)COc1coc(CN2CCN(c3ccccc3)CC2)cc1=O,-,-,?,-,-,-
COC(OC)C1Nc2ccccc2C(=O)N1c1ccc(F)cc1 (configuration not stated),.,?,-,.,-,.
Cc1cc(=O)oc2cc(OCC(=O)N3CCCC(C)C3)ccc12 (configuration not stated),-,-,-[5.75 µM],-,-,-
